Screening results: PubChem BioAssay, Broad Institute
Most compounds without a hit are left out; they make up all but 1.5% or so of the library.
RAD52 inh = RAD52 (human) annealing inhibition; P43351; recombinant RAD52 DNA annealing, FRET fluorescence; inhibition, % at 18.7 µM; 360,000 tested, 0.46% active; AID 651710;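 active = every replicate showing at least 50% inhibition; inconclusive = mean inhibition at least 50% but not in every replicate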
Target sequence (P43351 whole entry, looked up): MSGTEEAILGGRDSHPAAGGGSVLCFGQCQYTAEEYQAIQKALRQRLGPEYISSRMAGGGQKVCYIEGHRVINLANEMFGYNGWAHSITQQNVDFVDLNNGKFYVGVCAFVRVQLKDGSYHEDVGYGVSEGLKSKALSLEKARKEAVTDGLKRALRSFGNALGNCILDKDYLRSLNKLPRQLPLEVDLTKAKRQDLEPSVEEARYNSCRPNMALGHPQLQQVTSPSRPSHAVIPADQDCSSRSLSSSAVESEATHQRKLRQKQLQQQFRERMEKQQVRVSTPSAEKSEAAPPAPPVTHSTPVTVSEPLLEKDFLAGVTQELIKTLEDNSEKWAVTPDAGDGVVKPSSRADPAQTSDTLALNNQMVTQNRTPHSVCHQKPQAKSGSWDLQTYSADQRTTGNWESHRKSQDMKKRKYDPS
F508del corr = CFTR F508del correction in bronchial cells; CFBE cells, YFP halide quenching; stimulated with forskolin plus potentiator P3; % fluorescence drop versus neutral controls; 350,000 tested, 0.36% active; activity (quench increase), % at 7.58 µM;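 active = mean added fluorescence quench of at least 8% versus neutral control, with both replicates also reaching 8%; inconclusive = only one of the mean or replicate conditions met; inactive = mean below 8% and not both replicates reaching 8%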;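 note: cells transiently co-express mutant CFTR-F508del with the halide-sensitive YFP; corrector assay measuring rescue of mutant channel to the surface after 24 h compound exposure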
dFosB activator = enhances mouse delta FosB homodimer DNA binding; P13346; purified delta FosB, TAMRA-CDK5 oligo fluorescence polarization; percent of positive-control signal above neutral wells; activation, % at 25 µM; 340,000 tested, 0.99% active;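 active = mean activation above about 17%, with every replicate also reaching it, limit read from the data, passing the limit was not always enough; inconclusive = only one of the two conditions met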
RAD54 branch = inhibitors of human RAD54 branch migration | inhibition, % at 10.4 µM | AID 602329 | Q92698 | 360,000 tested, 0.14% active | RAD54 Holliday junction branch migration, FAM/BHQ fluorescence;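 active = mean normalized replicate activity at least 40 and at least half of replicates scoring 40 or more; inconclusive = only one of the two criteria met; inactive = mean below 40 and under half of replicates reaching 40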;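 note: inhibitors cause a drop in the FAM fluorescence signal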
Glyco luc inh = N-linked glycosylation inhibition | D54 ERlucT glycosylation luciferase reporter, 24 h; percent of 100 nM tunicamycin response | AID 588692 | 360,000 tested, 0.23% active | reporter increase, % at 12.5 µM;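 active = mean luciferase reporter signal, scaled so untreated is 0 and the glycosylation-blocking control 100, at or above a set limit in every replicate; inconclusive = mean reaches the limit but not every replicate does; inactive = mean below the limit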;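 note: luciferase carries N-glycosylation sites so blocking glycosylation raises the light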
PvdQ inh = blocks Pseudomonas aeruginosa PvdQ acylase activity. 340,000 tested, 0.063% active. inhibition, % at 10 µM. purified PvdQ acylase, fluorescence plate reader; in the data active = inhibition above about 30%, passing the limit was not always enough; inconclusive = no clear call, values can overlap the other calls
DNA binding = counter-screen for Rad54 inhibitors: DNA binding compounds | Acridine orange-DNA displacement, fluorescence polarization, 20 min | AID 651673 | 460 tested, 8% active | shares compounds with RAD54 branch | AC50, µM (top dose mostly 35 µM);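 active = signal drop giving an AC50 within twice the top valid tested concentration of each sample, actives reach about 35 µM in these data; inactive = activity opposite to expected, plus the rest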;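 note: polarization loss reports compound binding to salmon sperm DNA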
DNA binder FP = binds DNA, flagging false RAD52 inhibitor hits | 1,000 tested, 8% active | AC50, µM | shares compounds with RAD52 inh | Salmon sperm DNA/acridine orange FP displacement, DNA binding | AID 652128;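 active = fitted half-maximal concentration for signal loss at or below twice the highest dose tested, in every separate run, actives reach about 64 µM in these data; inconclusive = runs disagree, or flat partial signal loss, or poor fit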
Each line names hits and unclear results; the compound was inactive in the other large screens (follow-up assays come after a bar, where shown); ! = not confirmed by another sample.

COc1ccc(C)cc1NC(=O)C(OC(=O)c1cnccn1)c1ccccc1 (stereo unspecified)	none
COC(=O)NC1CCC(CC2CCC(NC(=O)OC)CC2)CC1 (stereo unspecified)	none (no result: RAD52 inh, F508del corr)
CCCN(CCC)CCCNC(=O)c1cc2c(=O)n(C)c3ccccc3c2n1C	RAD54 branch inconclusive | DNA binding inactive
Cc1ccc2nc3c(cc(C(=O)NCCN4CCOCC4)c(=N)n3CCCN3CCOCC3)c(=O)n2c1	RAD54 branch 66 (no result: RAD52 inh, F508del corr) | DNA binding inactive
CCOc1ccc(Nc2c3ccccc3nc3ccccc23)cc1	RAD52 inh 85, dFosB activator 86, RAD54 branch 106, Glyco luc inh 64 | DNA binding 27µM | DNA binder FP inactive
COc1cccc(-c2cn(CC[C@H]3CC[C@H](NC(=O)CN(C)C)[C@@H](CO)O3)nn2)c1	none (no result: dFosB activator, Glyco luc inh, PvdQ inh)
N#C[C@@H]1[C@H](c2ccccc2C2=CCCCC2)[C@H](CO)N1S(=O)(=O)c1cccc(F)c1	none (no result: dFosB activator, RAD54 branch, Glyco luc inh, PvdQ inh)
COc1cccc2c1-c1c(O)cccc1C2=O	RAD54 branch inconclusive | DNA binding inactive
O=C1C(c2ccc(F)cc2)N(C2CCCCC2)C(=O)CN1C1CCCC1 (stereo unspecified)	RAD54 branch inconclusive (no result: RAD52 inh, F508del corr) | DNA binding inactive
COc1ccc2nc(C)cc(Nc3ccc(N4CCOCC4)cc3)c2c1	dFosB activator 30, RAD54 branch inconclusive, Glyco luc inh 49 (no result: RAD52 inh, F508del corr) | DNA binding inactive
CCNCCNC(=O)c1c(O)c2cccc3c2n(c1=O)CCC3	RAD54 branch inconclusive (no result: RAD52 inh, F508del corr) | DNA binding inactive
CN1[C@@H]2Cn3c(ccc(-c4ccccc4)c3=O)[C@H]1[C@@H](C(=O)N1CCC(Cc3ccccc3)CC1)[C@@H]2CO	none (no result: dFosB activator, Glyco luc inh, PvdQ inh)
CO[C@@H](CN(C)C(=O)c1cnccn1)[C@@H](C)CN([C@@H](C)CO)S(=O)(=O)c1ccc(C)cc1	none (no result: dFosB activator, Glyco luc inh, PvdQ inh)
CCN(CC)CCNC(=O)c1cc2c(=O)n(C)c3ccccc3c2n1C	RAD54 branch 61 | DNA binding inactive
Cc1ccc(S(=O)(=O)CCSc2ccc(C(F)(F)F)cn2)cc1	RAD54 branch inconclusive (no result: dFosB activator, PvdQ inh) | DNA binding inactive
CCN(CC)CCCNC(=O)c1cc2c(=O)n(C)c3ccccc3c2n1C	RAD54 branch 72 | DNA binding inactive
O=C(C[C@H]1C/C=C\C[C@H](Cc2ccc(F)cc2)C(=O)O[C@@H](c2ccccc2)CNC1=O)N[C@@H](CO)Cc1ccccc1	none
C[C@@H]1CN([C@@H](C)CO)C(=O)c2cc(NS(C)(=O)=O)ccc2O[C@@H](C)CCCCO[C@H]1CN(C)C(=O)c1ccccc1	none (no result: dFosB activator, Glyco luc inh, PvdQ inh)
CCN(CC)Cc1cc(Nc2ccnc3cc(Cl)ccc23)ccc1O	RAD52 inh 88!, dFosB activator 44, RAD54 branch 75! | DNA binding inactive | DNA binder FP inactive
O=C(C[C@H]1C[C@@H]2c3cc(NC(=O)c4ccc5c(c4)OCO5)ccc3O[C@@H]2[C@H](CO)O1)NCCN1CCCCC1	none (no result: dFosB activator, Glyco luc inh, PvdQ inh)
Cc1nn(-c2ccccc2)c(N2CCCC2)c1/C=N/NC(=O)c1ccccc1O	none (no result: RAD52 inh, F508del corr, RAD54 branch)
COc1cc2c(C#N)c(N3CCN(C)CC3)nc(N)c2c(N)n1	RAD54 branch 71 (no result: RAD52 inh, F508del corr) | DNA binding inactive
Cc1c(O)c(CN(C)C)cc2c1oc(=O)c1ccccc12	RAD54 branch inconclusive | DNA binding inactive
COc1ccc2nc(C)cc(Nc3ccc(C)cc3)c2c1	RAD54 branch 57 | DNA binding inactive
COCC(=O)N1CC2(CCN(C(=O)CN3CCOCC3)CC2)c2c([nH]c3cc(OC)ccc23)[C@H]1CO	none (no result: RAD52 inh, dFosB activator, RAD54 branch, Glyco luc inh, PvdQ inh)
CN(C)CCNc1ncnc2c1sc1nc(N3CCCC3)c3c(c12)CC(C)(C)OC3	RAD52 inh 88, dFosB activator inconclusive, RAD54 branch 97 | DNA binding inactive | DNA binder FP inactive
Cc1ccccc1-c1ccc([C@H]2[C@@H](CO)N3CCCCN(S(=O)(=O)c4cn(C)cn4)C[C@H]23)cc1	none (no result: dFosB activator, Glyco luc inh, PvdQ inh)
CCCCN(CC)CCNC(=O)c1cc2c(=O)n(C)c3ccccc3c2n1C	RAD54 branch 56 | DNA binding inactive
CN(C)CCNC(=O)c1cc2c(=O)n(C)c3ccccc3c2n1C	RAD54 branch 78 | DNA binding inactive
Cc1ccc(Nc2cc(C)nc3c(C)cccc23)cc1	RAD54 branch inconclusive | DNA binding inactive
COCCCNCCC(CCC(C)C)c1ccc2c(c1)OCO2 (stereo unspecified)	RAD54 branch inconclusive (no result: dFosB activator, PvdQ inh) | DNA binding inactive
